Measurements: PubChem BioAssay AID1619 (SRMLSC, 2009)
The whole screen tested about 220,000 compounds, of which about 830 (0.38%) were called active.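 How the source made its calls: active means compound inhibiting the enzyme by more than half at any dose during confirmatory dose-response retesting; inconclusive means strong single-dose inhibitors picked by rank but not retested; inactive means the rest.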 Only a sample is shown. Potency and affinity values are given separately.

biological target: Leucine aminopeptidase (Plasmodium falciparum (isolate 3D7)) (UniProt Q8IL11); assay: P. falciparum M17LAP inhibitors, primary screen, biochemical, fluorogenic H-Leu-NHMec substrate, 1536-well (AID 1619); conditions: recombinant M17LAP, H-Leu-NHMec fluorogenic kinetic assay; at 30 µM; stronger effect = higher value;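 further: plate controls were full reaction with DMSO carrier for no effect and no enzyme background for full effect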
Sequence (Q8IL11 whole entry, looked up): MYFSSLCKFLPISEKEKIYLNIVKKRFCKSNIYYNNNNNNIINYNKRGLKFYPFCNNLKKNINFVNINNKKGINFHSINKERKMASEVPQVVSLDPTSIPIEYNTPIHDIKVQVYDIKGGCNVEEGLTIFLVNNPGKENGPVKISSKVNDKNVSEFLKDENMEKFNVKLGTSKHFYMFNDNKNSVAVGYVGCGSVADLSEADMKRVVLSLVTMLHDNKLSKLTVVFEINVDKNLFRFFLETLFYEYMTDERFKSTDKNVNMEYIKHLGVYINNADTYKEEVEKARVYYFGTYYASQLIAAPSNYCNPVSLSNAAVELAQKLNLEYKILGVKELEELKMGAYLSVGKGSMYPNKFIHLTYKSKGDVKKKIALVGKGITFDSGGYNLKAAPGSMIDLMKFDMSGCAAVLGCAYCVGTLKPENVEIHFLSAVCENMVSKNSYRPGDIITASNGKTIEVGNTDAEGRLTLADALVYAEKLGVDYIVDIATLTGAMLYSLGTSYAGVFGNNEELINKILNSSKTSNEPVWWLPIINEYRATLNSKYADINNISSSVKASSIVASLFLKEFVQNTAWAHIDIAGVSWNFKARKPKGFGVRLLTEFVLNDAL

Structure (SMILES)	inhibition
CCC(c1nnnn1Cc1cccs1)N1CCN(C(=O)c2ccco2)CC1 (stereo unspecified)	16.8% (inactive)
COc1ccc(CC(=O)O/N=C(\N)c2ccncc2)cc1	-0.41% (inactive)
COc1ccc(-n2nc(C(=O)N3CCN(Cc4ccc5c(c4)OCO5)CC3)c3ccccc3c2=O)cc1	6.93% (inactive)
Cc1nc(Nc2ccc(S(=O)(=O)N3CCCCC3C)cc2)c2nnn(Cc3ccccc3)c2n1 (stereo unspecified)	9.37% (inactive)
COc1ccc(NC(=O)c2ccc(NCCN3C(=O)CCC3=O)c([N+](=O)[O-])c2)cc1	4.32% (inactive)
COC(=O)c1ccccc1NC(=O)CSc1nc(O)c(-c2ccccc2)c(=O)[nH]1	5.3% (inactive)
CSCC[C@@H](C(=O)O)N1Cc2ccccc2C1=O	5.39% (inactive)
O=C(O)C(Cc1ccccc1)N1Cc2ccccc2C1=O (stereo unspecified)	-1.49% (inactive)
CCN(Cc1ccccc1)C(=O)Cn1c(=O)n(CC(=O)NCc2ccco2)c(=O)c2sccc21	-1.64% (inactive)
CCN(C(=O)CSc1nnc2ccccn12)c1c(N)n(Cc2ccccc2)c(=O)[nH]c1=O	12.8% (inactive)
COc1ccc(/C=C(\CC(=O)O)c2nc3ccccc3o2)cc1	48.7% (inactive)
N#C/C(=C\c1ccc(Cl)cc1)c1nc2ccccc2o1	8.5% (inactive)
COc1ccc(/C=C/C(=O)NCCC(=O)N2CCCN(C)CC2)cc1	0.13% (inactive)
Fc1ccccc1Nc1nc(-c2ccncc2)nc2ccccc12	0.48% (inactive)
Cc1cc(C(=O)NC(Cc2ccccc2)C(=O)O)c(C)o1 (stereo unspecified)	-7.27% (inactive)
CSCCC(NC(=O)c1cc(C(C)(C)C)oc1C)C(=O)O (stereo unspecified)	20.9% (inactive)
O=C(C[n+]1ccc(/C=N/O)cc1)N(Cc1ccccc1)Cc1ccccc1	4.35% (inactive)
COCCNC(=O)C(C)OC(=O)c1cc2sccc2n1C (stereo unspecified)	3.75% (inactive)
CC(=O)Nc1ccc(S(=O)(=O)Nc2nc3ccccc3nc2Sc2nncn2C)cc1	-11.7% (inactive)
Cn1cnnc1Sc1nc2ccccc2nc1NS(=O)(=O)c1ccccc1	53.8% (inactive)
Cc1[nH]n(-c2cccc3ccccc23)c(=O)c1/C=N/NC(=O)c1cccc([N+](=O)[O-])c1	11.1% (inactive)

Structure (SMILES)	inhibition
CCSc1nnc(NC(=O)C2CC2c2ccccc2)s1 (stereo unspecified)	15% (inactive)
CCSc1nnc(NC(=O)NC2CCCCC2)s1	-14.6% (inactive)
CCSc1nnc(NC(=O)C2CCCCC2)s1	1.5% (inactive)
CCSc1nnc(NC(=O)C2CCCCC2C(=O)O)s1 (stereo unspecified)	48.8% (inactive)
CCOC(=O)c1cc(NC(=O)N(CC)C2CCCCC2)c(C)nc1C	1.12% (inactive)
Cc1cc(C)cc(NC(=O)CSc2nc3c(c(=O)[nH]2)CN(Cc2ccc(F)cc2)CC3)c1	13.5% (inactive)
Cc1ccc(NC(=O)CSc2nc3c(c(=O)[nH]2)CN(Cc2ccc(F)cc2)CC3)cc1C	-0.17% (inactive)
CSc1nc(=O)n(-c2ccccc2)c(C)c1C(C)=O	2.84% (inactive)
COc1cccc(NC(=S)N(CCCN2CCCC(C)C2)Cc2cccs2)c1 (stereo unspecified)	-0.27% (inactive)
CCOC(=O)c1c(-c2ccccc2)oc2ccc(O)c(CN(C)C)c12	-6.67% (inactive)
CCOC(=O)Nc1c2ccccc2nc2ccccc12	-87.5% (inactive)
COc1ccc(CCNC(=O)C2CC(=O)N(CCc3ccc(C)cc3)C2)cc1OC (stereo unspecified)	5.63% (inactive)
CCCn1c(SCC(=O)NC2CCCc3ccccc32)n[nH]c1=O (stereo unspecified)	-0.96% (inactive)
C=CCn1c(N)c(C(=O)N2CCN(C)CC2)sc1=S	14% (inactive)
O=C(O)c1ccc(S(=O)(=O)Nc2ccc(O)c(Sc3nc4ccccc4s3)c2)cc1	40.7% (inactive)
O=C(O)c1cccc(S(=O)(=O)Nc2ccc(O)c(Sc3nc4ccccc4s3)c2)c1	42.9% (inactive)
CCOc1ccc(NC(=O)Nc2nnc(CC)s2)cc1	9.94% (inactive)
COc1cccc(Nc2nc3ccc(OC)cc3s2)c1	14.2% (inactive)
COc1cccc(Nc2ccc(Nc3cccc(OC)c3)nn2)c1	-1.13% (inactive)
CCOc1ccc(Nc2nc3ccccc3c(=O)s2)cc1	4.25% (inactive)
O=C(CSc1ccc(Cl)cc1)N1CCC(c2nc3ccccc3s2)CC1	1% (inactive)

Structure (SMILES)	inhibition
CCn1c(SCC(=O)N(C)c2c(N)n(Cc3ccccc3)c(=O)[nH]c2=O)nc2ccccc21	-11.8% (inactive)
Cc1c(C(=O)NCc2ccccc2)c(-c2ccccc2)nn1-c1ccccc1	6.71% (inactive)
O=C(COc1ccccc1Cl)N1CCN(c2ncccn2)CC1	5.76% (inactive)
O=C(O)CSc1nc(C(F)(F)F)cc(=O)n1-c1ccccc1	-6.87% (inactive)
COCCCNC(=O)c1ccc(Cn2c(=O)c3ccccc3n(CC(=O)NCc3ccco3)c2=O)cc1	-3.96% (inactive)
CCN(CC)c1ccc(NC(=O)CSc2nc3ccccc3c(=O)n2-c2cc(S(=O)(=O)N(C)C)ccc2C)cc1	-13% (inactive)
Clc1ccccc1Nc1ncnc2c1nnn2Cc1ccccc1	5.79% (inactive)
CC(=O)Oc1ccc(C(=O)[C@H]2[C@H]3C(=O)N(c4ccc(C)cc4)C(=O)[C@H]3[C@@H]3C=CC=NN32)cc1	14.6% (inactive)
c1ccc(CNc2ncnc3nc[nH]c23)cc1	45.1% (inactive)
COc1ccccc1CNc1ncnc2nc[nH]c12	6.16% (inactive)
COc1cc2c(cc1OC)CN(C(=S)Nc1ccc(Cl)cc1)CC2	1.81% (inactive)
CC1CN(C(=O)N2CCOCC2)CCN1C(=O)N1CCOCC1 (stereo unspecified)	-0.08% (inactive)
CCOC(=O)c1cc(-c2csc(-c3ccc(C(F)(F)F)cc3)n2)on1	-0.99% (inactive)
O=C(NCCCO)/C(=C\C=C\c1ccccc1)NC(=O)c1ccccc1Cl	18.5% (inactive)
C=CCNC(=O)/C(=C\C=C\c1ccccc1)NC(=O)c1ccccc1Cl	-0.22% (inactive)
CCc1ccc(C(=O)CSc2nc3cc(S(=O)(=O)N4CCOCC4)ccc3n2CC)cc1	16.6% (inactive)
O=C(CCSc1ccccc1)NCCSCc1ccco1	22.2% (inactive)
Cc1oc2c(C)c(O)ccc2c(=O)c1-c1nncn1-c1ccccc1	5.69% (inactive)
CCOC(=O)c1oc2c(C)c(O)ccc2c(=O)c1-c1nncn1-c1ccccc1	17.4% (inactive)
